# Laboratory results: PubChem BioAssay (NCI)
# About 83,000 compounds went through this panel and 20% of them were active in at least one assay; those are over-represented in the sample as a whole.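 Note: values are percent growth. 100 is the growth of untreated cells, values between 100 and 0 indicate rising inhibition; between -100 and 0 indicates cell death.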 A number with no mark means an inactive call. Active and inactive are the calls of the source. The calls were made as follows: active = growth percent below 10; inactive = the rest.
# How the values were obtained:
# Assay in all cases: NCI-60 one-dose screen, 48 h (100 = growth as untreated, 0 = no growth, -100 = all killed)
# Settings in all cases: 10 µM
# DU-145 prostate = test system: DU-145 prostate
# K-562 leukemia = test system: K-562 leukemia
# MALME-3M melanoma = test system: MALME-3M melanoma
# MDA-MB-231 breast = test system: MDA-MB-231 breast
# RXF 393 renal = test system: RXF 393 renal
# SF-268 CNS = test system: SF-268 CNS
# SF-295 CNS = test system: SF-295 CNS
# SF-539 CNS = test system: SF-539 CNS
# UACC-257 melanoma = test system: UACC-257 melanoma
# M14 melanoma = test system: M14 melanoma
# HCT-15 colon = test system: HCT-15 colon
# HT29 colon = test system: HT29 colon
# SNB-75 CNS = test system: SNB-75 CNS
# SNB-19 CNS = test system: SNB-19 CNS
# U251 CNS = test system: U251 CNS
# PC-3 prostate = test system: PC-3 prostate
# SK-MEL-5 melanoma = test system: SK-MEL-5 melanoma
# UACC-62 melanoma = test system: UACC-62 melanoma
# SK-MEL-28 melanoma = test system: SK-MEL-28 melanoma
# LOX IMVI melanoma = test system: LOX IMVI melanoma
SMILES,growth (DU-145 prostate),growth (K-562 leukemia),growth (MALME-3M melanoma),growth (MDA-MB-231 breast),growth (RXF 393 renal),growth (SF-268 CNS),growth (SF-295 CNS),growth (SF-539 CNS),growth (UACC-257 melanoma),growth (M14 melanoma),growth (HCT-15 colon),growth (HT29 colon),growth (SNB-75 CNS),growth (SNB-19 CNS),growth (U251 CNS),growth (PC-3 prostate),growth (SK-MEL-5 melanoma),growth (UACC-62 melanoma),growth (SK-MEL-28 melanoma),growth (LOX IMVI melanoma)
COc1ccc2c3nc4cc(C)c(C)cc4nc3n(CCN(C)C)c2c1,-3.48% (active),3.09% (active),-86% (active),-10% (active),-25.5% (active),27.8%,-59.4% (active),-88.1% (active),10.5%,-73.5% (active),1.95% (active),31.4%,21.5%,9.9% (active),-73.1% (active),21.2%,-80.7% (active),3.37% (active),-63.9% (active),–
O=C(Nc1ccc(F)c(Cl)c1)c1cc(-c2ccc(F)cc2F)ccc1O,13.3%,6.16% (active),-28.6% (active),-24.5% (active),-16.6% (active),4.5% (active),-82.1% (active),-7.23% (active),-13.5% (active),20%,-18.7% (active),26.8%,-20.9% (active),13%,11.5%,1.28% (active),-90.6% (active),-54.6% (active),-16.2% (active),–
O=C1Nc2cc(-c3ccc(NC(=O)c4cccs4)cc3)ccc2/C1=C/c1ccc[nH]1,32.7%,80.8%,78.2%,61%,73.9%,73.5%,55.1%,83.9%,75.2%,88.9%,47.6%,71.1%,138%,87.1%,65.9%,65.6%,63.6%,80.8%,101%,55.7%
COc1ccc([C@H]2C(C(=O)c3ccc(Cl)cc3)C3(N[C@@H]2c2ccccc2)C(=O)Nc2ccc(Br)cc23)cc1 (some centres not stated),17%,5.88% (active),-7.99% (active),-58.3% (active),-72.9% (active),18.9%,-60.2% (active),-21.5% (active),17%,16.1%,0.62% (active),-50.6% (active),15.6%,–,-18% (active),17.9%,8.62% (active),-55.4% (active),18.9%,-100% (active)
O=c1cc(-c2ccccc2)oc2cc(OCCCCNCc3ccccc3)cc(O)c12,27.6%,-17.6% (active),-92.6% (active),-12.4% (active),-79.8% (active),43.6%,-93.5% (active),-96.2% (active),-35.6% (active),-75.9% (active),-86.1% (active),-55.4% (active),53.4%,67.2%,–,-8.47% (active),-99.9% (active),-68.7% (active),-69.7% (active),-99.9% (active)
COc1cccc(-c2ccc(/C=N/NC(=O)c3[nH]c4ccc(Br)cc4c3-c3ccccc3)o2)c1,25.9%,3.8% (active),47.5%,23.6%,26.1%,33.5%,-14.6% (active),-67.7% (active),36.9%,16.7%,1.34% (active),-9.03% (active),31%,40.3%,7.57% (active),20.2%,-0.615% (active),–,42.5%,12.3%
O=C(Nc1cc(Cl)cc(Cl)c1)Nc1cc(Cl)cc(Cl)c1,15.2%,-25.5% (active),-40.5% (active),-65.6% (active),-15.1% (active),9.6% (active),-47.9% (active),-46.2% (active),-29.7% (active),-77.9% (active),-23.1% (active),-20.9% (active),-14.1% (active),5.6% (active),-23.2% (active),–,-100% (active),–,-12.1% (active),-91.1% (active)
O=c1oc2ccc(-c3ccc(F)cc3F)cc2c(=O)n1-c1ccc(F)cc1,14.5%,5.98% (active),-21.2% (active),-5.38% (active),-10.4% (active),2.76% (active),-19.3% (active),-3.51% (active),15.5%,18.3%,5.32% (active),59.6%,-14% (active),13.3%,–,0.638% (active),-77.9% (active),-50.2% (active),-0.667% (active),1.46% (active)
O=C(Nc1nc2ccc([N+](=O)[O-])cc2s1)Nc1ccccc1I,17.9%,4.53% (active),-5.11% (active),0.0164% (active),-12.7% (active),22%,-25.8% (active),-0.233% (active),-17.8% (active),2.29% (active),1.19% (active),1.95% (active),-1.46% (active),10.5%,2.73% (active),9.44% (active),-78.5% (active),–,15.8%,9.2% (active)
O=C(c1ccccc1)n1ccc(-c2cc3cc(Br)ccc3oc2=O)n1,37.3%,19.9%,36.8%,32%,45.2%,36.5%,24.4%,10.5%,2.91% (active),-4.71% (active),22.8%,63.5%,66.1%,34.5%,–,28.2%,10.6%,-21.1% (active),24.4%,2.5% (active)
O=C(O)CCCCCCCCCCN1C(=O)/C(=C/c2cnc(-c3ccc(Cl)cc3)s2)SC1=S,13.2%,22.1%,80.6%,48.9%,77.4%,49.4%,8.83% (active),36.4%,87.6%,16.5%,26.3%,96.3%,73.3%,27.1%,–,25.4%,27.4%,0.545% (active),40%,5.11% (active)
COc1cc2oc(-c3cccc(C(=O)Nc4ccc(Cl)cc4)c3)cc(=O)c2c(OCCNC(=O)CNC(=O)OC(C)(C)C)c1OC,77.5%,46%,65%,30.1%,-17.7% (active),81.8%,50.6%,67.3%,80.8%,60.2%,40.9%,63.2%,74.9%,78.9%,74.8%,57.2%,31.2%,–,69.4%,–
